Assay [1] deals with Mast/stem cell growth factor receptor Kit (Homo sapiens) (UniProt P10721). The settings on record: at 1 µM.
Assay [2] has as its system Mast/stem cell growth factor receptor Kit (Homo sapiens), P10721 [D816V]. Particulars: at 0.1 µM.
Assay [3] has the same test system. The settings on record: at 1 µM.
The subject of assay [4] is Mast/stem cell growth factor receptor Kit (Homo sapiens), P10721 [T670I]. The settings on record: at 0.1 µM.
Assay [5] shares this test system. The settings on record: at 1 µM.
In assay [6] the test system is Mast/stem cell growth factor receptor Kit (Homo sapiens), P10721 [V560G]. The settings on record: at 0.1 µM.
For assay [7] the test system is unchanged. The settings on record: at 1 µM.
Assay [8] addresses Tyrosine-protein kinase Lck (Homo sapiens) (UniProt P06239). Particulars: at 0.1 µM.
Assay [9] has the same target. Particulars: at 1 µM.
Assay [10] concerns the target Leukocyte tyrosine kinase receptor (Homo sapiens) (UniProt P29376). Particulars: at 0.1 µM.
The target is the same in assay [11]. The settings on record: at 1 µM.
Assay [12] concerns the target Tyrosine-protein kinase Lyn (Homo sapiens) (UniProt P07948). Particulars: at 0.1 µM.
Assay [13] shares this target. Particulars: at 1 µM.
The target is the same in assay [14]. The settings on record: at 0.1 µM. This is another data set of the same source.
Assay [15] shares this target. Particulars: at 1 µM. The source holds these as a separate data set.
Assay [16] has as its target T1, Tyrosine-protein kinase Mer (Homo sapiens) (UniProt Q12866).
T1 sequence (whole entry): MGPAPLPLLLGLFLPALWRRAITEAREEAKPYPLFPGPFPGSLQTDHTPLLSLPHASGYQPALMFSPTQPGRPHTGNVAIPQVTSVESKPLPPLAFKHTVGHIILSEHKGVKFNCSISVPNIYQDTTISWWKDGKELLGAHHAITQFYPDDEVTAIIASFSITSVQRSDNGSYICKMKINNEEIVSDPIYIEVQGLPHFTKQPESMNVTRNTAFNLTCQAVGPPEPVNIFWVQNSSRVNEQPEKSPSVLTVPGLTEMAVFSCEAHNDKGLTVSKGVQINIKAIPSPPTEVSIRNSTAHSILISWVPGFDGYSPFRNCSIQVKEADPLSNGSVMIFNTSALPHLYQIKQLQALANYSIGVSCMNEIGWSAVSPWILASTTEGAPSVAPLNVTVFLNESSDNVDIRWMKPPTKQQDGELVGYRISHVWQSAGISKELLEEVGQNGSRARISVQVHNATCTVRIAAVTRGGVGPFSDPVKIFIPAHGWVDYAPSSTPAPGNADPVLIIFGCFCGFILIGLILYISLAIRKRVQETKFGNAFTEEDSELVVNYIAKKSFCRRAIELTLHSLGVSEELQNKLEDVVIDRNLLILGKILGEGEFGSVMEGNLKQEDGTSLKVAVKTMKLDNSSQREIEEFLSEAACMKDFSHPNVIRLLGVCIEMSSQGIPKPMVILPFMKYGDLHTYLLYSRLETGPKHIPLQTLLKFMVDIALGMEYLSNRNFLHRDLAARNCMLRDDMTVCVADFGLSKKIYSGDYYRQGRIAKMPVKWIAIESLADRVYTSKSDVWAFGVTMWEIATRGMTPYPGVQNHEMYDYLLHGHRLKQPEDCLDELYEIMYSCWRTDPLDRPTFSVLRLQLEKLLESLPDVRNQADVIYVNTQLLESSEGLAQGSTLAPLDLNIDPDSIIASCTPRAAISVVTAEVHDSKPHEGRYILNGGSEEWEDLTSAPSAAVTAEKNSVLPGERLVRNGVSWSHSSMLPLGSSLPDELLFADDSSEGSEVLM
Particulars: at 0.1 µM.

Assay [17] deals with T1, Tyrosine-protein kinase Mer (Homo sapiens). Particulars: at 1 µM.
In assay [18] the target is Hepatocyte growth factor receptor (Homo sapiens) (UniProt P08581). The settings on record: at 0.1 µM.
Assay [19] shares this target. Particulars: at 1 µM.
The target in assay [20] is T2, Muscle, skeletal receptor tyrosine-protein kinase (Homo sapiens) (UniProt O15146).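 Further: values are mean inhibition of MuSK from the GSK PKIS kinase screening panel.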
T2 sequence (whole entry): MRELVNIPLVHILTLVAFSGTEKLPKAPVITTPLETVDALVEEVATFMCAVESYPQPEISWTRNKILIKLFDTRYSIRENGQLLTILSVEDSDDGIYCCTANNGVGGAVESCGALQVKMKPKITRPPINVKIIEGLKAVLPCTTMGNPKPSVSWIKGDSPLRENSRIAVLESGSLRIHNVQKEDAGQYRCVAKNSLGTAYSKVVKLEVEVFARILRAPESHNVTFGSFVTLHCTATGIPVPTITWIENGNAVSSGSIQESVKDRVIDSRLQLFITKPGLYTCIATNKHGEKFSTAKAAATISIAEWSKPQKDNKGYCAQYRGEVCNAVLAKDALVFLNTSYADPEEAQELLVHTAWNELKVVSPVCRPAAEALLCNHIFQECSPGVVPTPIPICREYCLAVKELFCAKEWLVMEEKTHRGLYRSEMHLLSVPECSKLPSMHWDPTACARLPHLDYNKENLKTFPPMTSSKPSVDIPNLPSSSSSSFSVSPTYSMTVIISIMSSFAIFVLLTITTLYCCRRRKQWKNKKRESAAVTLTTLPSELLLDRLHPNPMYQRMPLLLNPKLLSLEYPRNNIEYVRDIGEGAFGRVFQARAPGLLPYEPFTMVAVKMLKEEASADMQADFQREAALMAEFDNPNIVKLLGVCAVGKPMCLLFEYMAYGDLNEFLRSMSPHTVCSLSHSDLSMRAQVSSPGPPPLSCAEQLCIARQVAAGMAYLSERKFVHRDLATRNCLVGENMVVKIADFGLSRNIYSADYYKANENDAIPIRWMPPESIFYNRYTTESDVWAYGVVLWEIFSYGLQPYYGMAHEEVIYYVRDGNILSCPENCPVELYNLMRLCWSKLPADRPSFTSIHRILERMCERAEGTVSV
The settings on record: at 0.1 µM.

Each structure is given as a SMILES string.

Chain of Mast/stem cell growth factor receptor Kit (Homo sapiens), P10721 [V560G] (P10721 whole entry V560G): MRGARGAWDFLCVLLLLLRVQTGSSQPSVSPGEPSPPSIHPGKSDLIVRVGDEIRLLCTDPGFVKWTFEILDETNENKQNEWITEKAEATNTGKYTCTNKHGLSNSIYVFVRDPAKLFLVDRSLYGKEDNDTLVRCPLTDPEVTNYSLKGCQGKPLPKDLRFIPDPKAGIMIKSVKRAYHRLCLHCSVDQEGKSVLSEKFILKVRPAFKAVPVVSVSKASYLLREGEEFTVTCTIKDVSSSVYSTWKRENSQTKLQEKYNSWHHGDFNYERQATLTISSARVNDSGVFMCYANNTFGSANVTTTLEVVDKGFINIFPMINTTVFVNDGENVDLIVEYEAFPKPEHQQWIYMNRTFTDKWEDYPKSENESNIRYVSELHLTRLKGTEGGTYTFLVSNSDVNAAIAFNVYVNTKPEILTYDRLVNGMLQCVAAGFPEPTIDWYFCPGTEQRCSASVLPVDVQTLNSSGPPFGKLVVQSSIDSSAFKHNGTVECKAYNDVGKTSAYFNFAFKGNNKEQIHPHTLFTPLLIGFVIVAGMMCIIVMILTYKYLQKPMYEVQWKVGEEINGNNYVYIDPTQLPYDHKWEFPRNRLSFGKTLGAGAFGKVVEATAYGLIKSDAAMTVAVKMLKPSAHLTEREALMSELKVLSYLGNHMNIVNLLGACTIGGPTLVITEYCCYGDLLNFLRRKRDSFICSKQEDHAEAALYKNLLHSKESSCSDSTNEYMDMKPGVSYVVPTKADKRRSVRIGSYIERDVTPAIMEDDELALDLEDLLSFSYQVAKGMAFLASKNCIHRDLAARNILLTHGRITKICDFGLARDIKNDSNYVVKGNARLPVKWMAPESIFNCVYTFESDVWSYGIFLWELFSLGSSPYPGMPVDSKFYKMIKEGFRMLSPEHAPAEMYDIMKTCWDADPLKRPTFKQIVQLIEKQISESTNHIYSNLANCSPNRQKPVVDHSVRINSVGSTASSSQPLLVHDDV
Chain of Mast/stem cell growth factor receptor Kit (Homo sapiens), P10721 [D816V] (P10721 whole entry D816V): as the sequence (P10721 whole entry V560G) above, with G560V, D816V counted along it
Chain of Mast/stem cell growth factor receptor Kit (Homo sapiens) (P10721 whole entry): as the sequence (P10721 whole entry V560G) above, with G560V counted along it
Chain of Mast/stem cell growth factor receptor Kit (Homo sapiens), P10721 [T670I] (P10721 whole entry T670I): as the sequence (P10721 whole entry V560G) above, with G560V, T670I counted along it
Chain of Leukocyte tyrosine kinase receptor (Homo sapiens) (P29376 whole entry): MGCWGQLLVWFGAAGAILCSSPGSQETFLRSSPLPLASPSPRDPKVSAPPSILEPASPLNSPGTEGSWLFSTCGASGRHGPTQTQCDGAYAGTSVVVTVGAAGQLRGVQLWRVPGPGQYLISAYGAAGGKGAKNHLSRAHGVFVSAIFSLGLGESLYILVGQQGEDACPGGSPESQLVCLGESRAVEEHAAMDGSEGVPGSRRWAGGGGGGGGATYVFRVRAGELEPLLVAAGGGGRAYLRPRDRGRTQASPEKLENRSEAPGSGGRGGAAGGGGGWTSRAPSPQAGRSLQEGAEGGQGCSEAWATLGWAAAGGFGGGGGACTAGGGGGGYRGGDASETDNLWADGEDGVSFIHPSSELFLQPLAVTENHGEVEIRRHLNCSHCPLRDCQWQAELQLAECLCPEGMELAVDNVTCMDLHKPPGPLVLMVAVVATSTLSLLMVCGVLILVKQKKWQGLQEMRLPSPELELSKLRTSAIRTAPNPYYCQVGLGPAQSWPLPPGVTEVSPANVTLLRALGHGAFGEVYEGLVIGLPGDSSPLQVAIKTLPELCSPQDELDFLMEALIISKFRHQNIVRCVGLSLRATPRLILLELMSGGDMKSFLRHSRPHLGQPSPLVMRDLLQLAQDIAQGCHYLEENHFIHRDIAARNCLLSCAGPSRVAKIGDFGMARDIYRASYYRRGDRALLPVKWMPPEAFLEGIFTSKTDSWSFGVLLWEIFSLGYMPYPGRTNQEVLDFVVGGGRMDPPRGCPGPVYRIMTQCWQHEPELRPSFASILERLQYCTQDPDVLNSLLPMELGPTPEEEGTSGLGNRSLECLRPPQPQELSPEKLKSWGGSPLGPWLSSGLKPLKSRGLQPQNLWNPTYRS
Chain of Hepatocyte growth factor receptor (Homo sapiens) (P08581 whole entry): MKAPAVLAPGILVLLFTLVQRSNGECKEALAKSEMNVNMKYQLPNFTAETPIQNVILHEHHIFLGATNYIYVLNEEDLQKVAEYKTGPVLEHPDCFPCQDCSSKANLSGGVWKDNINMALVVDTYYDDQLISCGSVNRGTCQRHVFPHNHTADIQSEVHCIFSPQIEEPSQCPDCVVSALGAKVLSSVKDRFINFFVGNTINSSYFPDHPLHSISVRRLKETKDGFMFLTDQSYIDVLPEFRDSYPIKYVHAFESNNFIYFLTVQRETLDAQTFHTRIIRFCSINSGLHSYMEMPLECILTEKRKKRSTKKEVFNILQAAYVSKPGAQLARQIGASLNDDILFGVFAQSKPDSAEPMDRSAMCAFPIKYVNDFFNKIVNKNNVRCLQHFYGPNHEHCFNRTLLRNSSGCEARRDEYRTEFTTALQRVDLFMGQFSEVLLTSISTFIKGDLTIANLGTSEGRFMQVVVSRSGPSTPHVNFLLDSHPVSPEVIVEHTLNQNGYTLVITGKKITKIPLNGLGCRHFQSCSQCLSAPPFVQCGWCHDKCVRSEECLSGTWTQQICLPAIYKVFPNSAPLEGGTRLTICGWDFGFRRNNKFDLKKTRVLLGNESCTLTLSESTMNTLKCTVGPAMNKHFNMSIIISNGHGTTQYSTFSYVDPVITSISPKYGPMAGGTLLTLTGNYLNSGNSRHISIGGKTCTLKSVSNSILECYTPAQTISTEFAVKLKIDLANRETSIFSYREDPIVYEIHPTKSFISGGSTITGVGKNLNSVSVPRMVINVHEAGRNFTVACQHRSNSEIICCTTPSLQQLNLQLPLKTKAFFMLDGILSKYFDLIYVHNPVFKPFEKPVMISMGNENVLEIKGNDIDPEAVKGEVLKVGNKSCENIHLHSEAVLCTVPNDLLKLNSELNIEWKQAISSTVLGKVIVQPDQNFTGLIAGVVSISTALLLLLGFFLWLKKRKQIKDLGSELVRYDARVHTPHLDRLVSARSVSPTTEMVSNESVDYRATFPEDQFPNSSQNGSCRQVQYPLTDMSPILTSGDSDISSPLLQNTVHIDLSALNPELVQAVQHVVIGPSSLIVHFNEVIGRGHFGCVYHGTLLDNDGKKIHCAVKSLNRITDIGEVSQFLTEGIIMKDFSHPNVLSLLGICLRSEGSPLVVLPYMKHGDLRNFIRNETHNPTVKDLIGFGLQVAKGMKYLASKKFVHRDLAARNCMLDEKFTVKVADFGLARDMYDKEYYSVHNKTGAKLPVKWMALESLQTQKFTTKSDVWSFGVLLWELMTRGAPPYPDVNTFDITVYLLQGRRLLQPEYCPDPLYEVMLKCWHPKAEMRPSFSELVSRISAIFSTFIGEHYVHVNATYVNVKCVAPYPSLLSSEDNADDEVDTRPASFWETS
Chain of Tyrosine-protein kinase Lck (Homo sapiens) (P06239 2-509 limits assumed): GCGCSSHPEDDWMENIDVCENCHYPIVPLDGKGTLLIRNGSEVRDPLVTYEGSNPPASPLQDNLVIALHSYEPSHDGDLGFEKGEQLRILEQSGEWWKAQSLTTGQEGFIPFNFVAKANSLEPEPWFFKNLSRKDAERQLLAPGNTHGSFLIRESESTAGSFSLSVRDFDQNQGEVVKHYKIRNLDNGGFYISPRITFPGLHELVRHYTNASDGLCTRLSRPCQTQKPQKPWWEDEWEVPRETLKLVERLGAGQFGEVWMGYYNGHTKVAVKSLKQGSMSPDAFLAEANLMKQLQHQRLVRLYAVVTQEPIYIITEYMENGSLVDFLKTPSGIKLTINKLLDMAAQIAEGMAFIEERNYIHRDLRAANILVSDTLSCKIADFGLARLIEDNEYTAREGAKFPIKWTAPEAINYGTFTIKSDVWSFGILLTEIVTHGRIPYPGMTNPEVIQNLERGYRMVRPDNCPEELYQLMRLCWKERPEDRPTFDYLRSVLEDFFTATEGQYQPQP
Chain of Tyrosine-protein kinase Lyn (Homo sapiens) (P07948 2-512 limits assumed): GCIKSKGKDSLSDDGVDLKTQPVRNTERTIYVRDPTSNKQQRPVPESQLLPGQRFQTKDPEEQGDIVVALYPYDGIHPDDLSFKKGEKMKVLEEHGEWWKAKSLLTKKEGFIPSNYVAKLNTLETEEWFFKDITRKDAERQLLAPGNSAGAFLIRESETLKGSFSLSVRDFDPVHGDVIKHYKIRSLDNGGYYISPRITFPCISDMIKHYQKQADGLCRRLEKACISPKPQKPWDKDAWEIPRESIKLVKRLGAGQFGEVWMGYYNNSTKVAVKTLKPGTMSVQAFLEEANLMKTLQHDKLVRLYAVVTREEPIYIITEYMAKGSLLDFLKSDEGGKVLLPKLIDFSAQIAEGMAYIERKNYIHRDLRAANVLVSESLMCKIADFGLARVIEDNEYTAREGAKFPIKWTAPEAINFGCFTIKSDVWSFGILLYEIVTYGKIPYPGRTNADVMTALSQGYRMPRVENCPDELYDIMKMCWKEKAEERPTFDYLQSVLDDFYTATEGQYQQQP

The term inhibition denotes the change of the read-out against control, counted positive when it falls. `Fc1ccc(-c2ncn(C3CCNCC3)c2-c2ccnc(Oc3ccccc3)n2)cc1`: the inhibition in [1] worked out at 1.46%; in assay [2], 0.53%; in [3], 4.38%; in assay [4] it was 0.68%; in assay [5] it was 2.08%; in assay [6] it was 3.13%. Moreover, the inhibition in [7] is 1.77%; in assay [8], -2.11%; in assay [9] it was -2.53%; in assay [10], 0.54%; in [11], 1.61%; in [12] it was 2.38%. Besides, the inhibition in assay [13] stood at 2.64%; in [14], 0.89%; in assay [15], 1.56%; in assay [16], 0.77%; in assay [17], 6.11%; in assay [18] it was 5.19%. The inhibition turned out to be 0.34% in assay [19] and 1.71% in assay [20].

`Nc1nonc1-c1nc2cnccc2n1C1CCCCC1`: the inhibition in [1] was 20.6%; in [2], -4.78%; in assay [3] it was -1.9%; in assay [4], -2.27%; in assay [5], 13.3%; in assay [6] it was 1.39%. Also, the inhibition in assay [7] is 3.23%; in [8], -0.24%; in assay [9], 0.51%; in [10] it was -0.53%; in [11], 2.35%; in assay [12], -2.05%. In addition, the inhibition was 1.3% in [13]; -1.46% in assay [14]; -0.59% in [15]; -0.72% in assay [16]; 1.5% in [17]; -2.89% in assay [18]. Besides, the inhibition in [19] was 7.05%; in assay [20], -1.73%.

For `CCn1c(-c2nonc2N)nc2c(C#CC(C)(C)O)ncc(OCC3CCNCC3)c21`, the inhibition in [1] was found to be 8.48%; in assay [2] it was 3.82%; in assay [3], 5.6%; in assay [4], 1.76%; in assay [5] it was 4.21%; in assay [6], 3.17%. Besides, the inhibition was 3.26% in [7]; -3.71% in assay [8]; -1.12% in assay [9]; 2.4% in [10]; 5.07% in assay [11]; 3.39% in assay [12]. For the same compound, the inhibition worked out at 7.23% in assay [13]; 1.8% in assay [14]; 5.79% in assay [15]; 1.17% in assay [16]; 1.7% in [17]; 1.64% in [18]. For the same compound, the inhibition in [19] was found to be 2.5%; in assay [20], 4.04%.

In the case of `COc1cccc(COc2cc(-n3cnc4ccccc43)sc2C(N)=O)c1`, the inhibition in [1] is -3.97%; in assay [2], -0.07%; in [3], -0.97%; in assay [4] it was -0.12%; in [5], -0.76%; in assay [6], -2.2%. Besides, the inhibition in assay [7] is -2.16%; in assay [8], 0.12%; in [9] it was -0.7%; in assay [10], 0.36%; in assay [11] it was 2.93%; in assay [12] it was -0.93%. The inhibition in [13] is -1.31%; in [14], -1.21%; in [15], -1.14%; in assay [16] it was -2.89%; in [17], -0.86%; in [18] it was 4.83%. Moreover, the inhibition in assay [19] is 2.86%; in [20] it was -1.3%.

Consider `NS(=O)(=O)c1ccc(N/C=C2\C(=O)Nc3ccc4ncsc4c32)cc1`, for which the inhibition was determined as 90% in assay [1]; 0.89% in assay [2]; 14.5% in [3]; 12.1% in assay [4]; 58.9% in assay [5]; 0.83% in assay [6]. Besides, the inhibition in assay [7] was 20.2%; in assay [8], 4.26%; in [9] it was 13.2%; in assay [10] it was 5.19%; in [11], 10.4%; in assay [12], 6.6%. Besides, the inhibition in [13] came out at 28.3%; in [14], 2.87%; in assay [15], 22.1%; in [16], 0.39%; in assay [17] it was 7.72%; in assay [18], 14.9%. The inhibition in assay [19] was 43.3%; in [20], 11%.

As to `COc1cccc(-n2ncc3c(N/N=C/c4ccncc4)ncnc32)c1`, the inhibition in assay [1] was 57.2%; in assay [2], 2.45%; in assay [3], 12.7%; in [4] it was 9.47%; in [5], 46.9%; in [6], 0.93%. Moreover, the inhibition in [7] is 10.7%; in assay [8], 41.1%; in assay [9], 84%; in assay [10], 4.93%; in assay [11], 6.38%; in [12], 49%. For the same compound, the inhibition in assay [13] worked out at 87.5%; in assay [14], 43.2%; in assay [15], 85%; in [16] it was 6.35%; in [17] it was 39.2%; in assay [18], 18.9%. The inhibition in [19] turned out to be 49.5%; in assay [20], 11.1%.

As to `CCn1c(-c2nonc2N)nc2c(C#CCN)ncc(OCCCN)c21`, the inhibition in [1] was 3.33%; in assay [2], -3.56%; in assay [3] it was 3.48%; in assay [4], -1.86%; in [5], 2.2%; in assay [6], 1.17%. Further, the inhibition in assay [7] is 2.93%; in [8], 1.94%; in assay [9] it was 0.46%; in assay [10], -1.04%; in assay [11], -1.19%; in [12] it was 0.47%. Also, the inhibition came out at 2.24% in assay [13]; 1.28% in [14]; 0.49% in assay [15]; 0.13% in assay [16]; 0.01% in assay [17]; 0.78% in [18]. For the same compound, the inhibition came out at 4.36% in assay [19] and 2.41% in assay [20].

For the origin of these results see ChEMBL document CHEMBL1961873, “Compounds: GSK PKIS; Assays: Nanosyn kinase panel” (2012).
